These results are taken from PubChem BioAssay (NCI).

SMILES strings stand for the structures. Compounds without any hit were thinned out: in the full panel of roughly 83,000, 20% have a hit.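 Single-concentration screen, 48 h exposure, 96-well plates. Endpoint: percent growth. Below 10 = active.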 Calls of active or inactive are those of the source.

The experiment deals with MDA-MB-468 breast. Put plainly: NCI-60 one-dose screen, 48 h (100 = growth as untreated, 0 = no growth, -100 = all killed). The following applies: 10 µM unless noted.
Turning to `Nc1nc(Br)nc2c1ncn2C1CC(O)C(CO)O1` (stereo not given), the growth is 100% (inactive).
Then `COc1cc(/C=C/c2cc(/C=C/c3ccc(O)c(OC)c3)n(C(=O)Nc3ccc(F)cc3)n2)ccc1O`, with -14.6% (active); and `O=C(CCCCCCNC(=O)C(O)(O)C(F)(F)F)Nc1ccc(Br)cc1`, with 8.56% (active).
With `CCOC(=O)c1cc2c(n1Cc1ccccc1OC)-c1oncc1CCC2`, the growth was 7.1% (active).
As for `CCCCCCCCCC(=O)Oc1ccc(/C(=C(/C)Cc2cccc(OC)c2)c2ccc(OCCN(C)C)cc2)cc1`, the growth was 103% (inactive).
In the case of `Cc1n(Cc2ccc3ccccc3c2)c2ccccc2[n+]1Cc1ccc2ccccc2c1`, the growth is -60.8% (active).
For the molecule `O=C(NCc1cn(Cc2cccc(Oc3ccccc3)c2)nn1)c1cccnc1Nc1ccc(F)cc1`, the growth was 33.5% (inactive).
Regarding `Nc1c(N)c2ccccc2c2ccccc12`, the growth is 103% (inactive).
As for `CN1[C@@H]2CC[C@H]1/C(=C\c1ccccc1)C1=C2[C@@H](c2ccccc2)C(C#N)=C(N)O1`, the growth is 50.3% (inactive).
Take `Oc1ccc(N=Nc2ccc(N=Nc3ccccc3)cc2)cc1`: the growth was 83.1% (inactive).
With `Cc1ccc(C(=O)N2C/C(=C/c3ccc(F)cc3)C(=O)/C(=C/c3ccc(F)cc3)C2)cc1` the figure was 79.5% (inactive); with `COc1ccc(-c2nc3c(c(=O)n2C(C)=O)C(c2ccc(Cl)cc2)c2sc4c(Cl)cccc4c2O3)cc1` (stereo not given), 5.77% (active).
Then `c1cc2[nH]ncc2cc1-c1nc2ccc3[nH]ncc3c2c2c1CCCC2`, with -3.32% (active); and `CCN(CC)CCCCCNc1cc(OC(=O)c2ccc(Cl)cc2)cc2cccnc12`, with 71.6% (inactive); and `O=c1[nH]c(=O)n(C2CC(O)C(CO)O2)cc1CO` (stereo not given), with 101% (inactive).
With `COc1cc(/C=C/C(=O)c2cc(-c3ccc(F)cc3)ccc2O)cc(OC)c1OC` the figure was 65.6% (inactive); with `S=c1[nH]cccc1-c1nnc2n1Nc1nc3ccc(Cl)cc3cc1CS2`, 109% (inactive).
Consider `O=C(Nc1ccc(Br)cc1F)c1cc(F)ccc1O`, for which the growth is -0.885% (active).
On to `O=C1NC(=O)c2c1c1c3ccccc3ccc1c1[nH]c3ccc(Br)cc3c21`, for which the growth is -12.5% (active).
On to `Clc1ccc(-n2ncc3c(NCCCN4CCOCC4)ncnc32)cc1`, for which the growth was 74.4% (inactive).
Regarding `Cc1nc(NC(=O)N2CCC[C@H]2C(N)=O)sc1-c1ccnc(C(C)(C)C(F)(F)F)c1`, the growth was 6.59% (active).
Regarding `O=C(CSc1nc(-c2ccccc2)[nH]c1S(=O)(=O)c1ccccc1)NC1CC1`, the growth is 4.04% (active).
As for `CCN1CCN(CC(=O)Nc2nc3ccc(NCc4ccc(F)cc4)cc3s2)CC1`, the growth is 86.1% (inactive).
`CCC(=O)Oc1ccc(-c2ccccc2)cc1Br`: the growth was 98.4% (inactive).
Turning to `O=C(CCc1nnc2sc(Cc3ccccc3Cl)nn12)c1nc2ncccc2[nH]1`, the growth was 95.9% (inactive).
Turning to `C[C@]12CC[C@@H]3c4ccc(O)c(N)c4CC[C@H]3[C@@H]1CC[C@@H]2O`, the growth was 59.8% (inactive).
With `N#CC1C(=O)SC2c3ccccc3C(=O)c3ccccc3C12` (stereo not given) the figure was 89.4% (inactive); with `O=C(Nc1nc2ccc(OC(F)(F)F)cc2s1)c1ccc(F)cc1`, 21.1% (inactive); with `C=CCN=C(N)SCCCCCCSC(N)=NCC=C`, 84.7% (inactive).
Take `COc1cc2c3c(n([C@@H]4CCOC4)c(=O)c2cc1OC)-c1cc2c(cc1C3=O)OCO2`: the growth is 11.2% (inactive).
With `CCCCc1oc2ccccc2c1C(=O)c1ccc(O)cc1`, the growth was 78.4% (inactive).
Then `CCOC(=O)c1[nH]c(C)c(C(C)=O)c1C`, with 87.2% (inactive).
For `CCn1c(=O)c2c(=O)c3c4c(oc3oc2c2ccccc21)C(=O)c1ccccc1C4=O`, the growth was -29.6% (active).
`Cc1cccc(C)c1N1C(c2ccccc2)=NNC12C=CC(=O)c1c(O)cccc12` (stereo not given): the growth was 85.1% (inactive).
On to `Cc1ccc(OCCOCCOCCOCCOc2ccc(C)n(O)c2=S)c(=S)n1O`, for which the growth is -13.8% (active).
On to `Nc1c(C(=O)Nc2ccc(Cl)cc2)sc2nc(-c3cnccn3)cc(-c3cccs3)c12`, for which the growth was 82% (inactive).
As to `COc1cc2nc3cc([N+](=O)[O-])ccc3c(Cl)c2cc1OC`, the growth is 10.7% (inactive).
With `OC(c1cc(-c2ccccc2)nc2ccc(Cl)cc12)C1CCCCN1` (stereo not given), the growth is -17.1% (active).
As for `Nc1c(C(=O)Nc2ccccc2)sc2nc3c(cc12)CCCC3`, the growth is 31.1% (inactive).
Then `CC(C)(C)c1ccc(CC(=O)Nc2sc3c(c2C(N)=O)CCC(=O)C3)cc1`, with -13.9% (active).
